About 83,000 compounds went through this panel and 20% of them were active in at least one assay; those are over-represented in the sample as a whole.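 Cell lines were cultured in 96-well plates, exposed to a single compound concentration, and assessed for percent growth 48 hours later.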 A number with no mark means an inactive call. The source made the active and inactive calls. How the source made its calls: active means growth percent below 10; inactive means the rest.
The molecules below were run on PC-3 prostate (assay: NCI-60 one-dose screen, 48 h (100 = growth as untreated, 0 = no growth, -100 = all killed)). Conditions: 10 µM.
For `O=C(/C=C/c1ccco1)c1nc2ccccc2n1Cc1ccc(Br)cc1`, the growth was 34.2%.
`O=C(/C=C/c1ccco1)c1nc2ccccc2n1Cc1ccc(F)cc1` was tested, and the growth was 65.6%.
With `COc1cc2cc(C(=O)N3C[C@@H](CCl)c4c3cc(OC(=O)N3CCN(C)[C@@H]5CSSC[C@@H]53)c3ccccc43)[nH]c2c(OC)c1OC` the growth was -1.7% (active).
In the case of `C#CC[Se]C(=O)c1ccc2n[se]nc2c1`, the growth is reported as 39.6%.
For `O=C(/C=C/c1ccc(Cl)cc1Cl)c1nc2ccccc2n1Cc1ccc(F)cc1`, the growth was 29.4%.
`O=C(/C=C/c1ccc(Cl)cc1)c1nc2ccccc2n1Cc1ccc(Br)cc1` gave a growth of 36.6%.
In the case of `CCOP(=O)(OCC)C(NC(C)=O)C(=O)SCCN` (centres undefined), the growth is reported as 116%.
In the case of `COc1cc2cc(C(=O)N3C[C@@H](CCl)c4c3cc(OC(=O)N3CCN(C)[C@@H]5CSSC[C@H]53)c3ccccc43)[nH]c2c(OC)c1OC`, the growth is reported as -24.8% (active).
`COc1ccc2cc([C@H](C)C(=O)[Se]CCC#N)ccc2c1` was tested, and the growth was -10.1% (active).
`CC12OOC(C)(OO1)C2CCC(=O)OCCNc1ccnc2cc(Cl)ccc12` (centres undefined) showed a growth of 53.6%.
In the case of `CC(C)N=C([Se])NC(=O)c1cccs1`, the growth is reported as 8.44% (active).
For `Cc1ccc2[nH]c(=S)n(-c3ccc(F)cc3)c(=O)c2c1`, the growth was 90%.
Molecule `CCOC(=O)C1=C(Nc2ccccc2)C(=O)OC12C(=O)Nc1ccccc12` (centres undefined) has a growth of 91.3%.
For `CC12CCC3(CCC(=O)NCCCNc4ccnc5cc(Cl)ccc45)[C@@](C)(OO[C@]3(C)O1)O2`, the growth was 28.3%.
With `CC[C@]12C=CCN3CC[C@@]4(c5ccc(OC)cc5N(C)[C@H]4[C@@](O)(C(=O)OC)[C@@H]1OC(=O)CCCC[P+](C1CCCCC1)(C1CCCCC1)C1CCCCC1)[C@@H]32` the growth was 3.69% (active).
With `CC(=O)Oc1ccccc1C(=O)[Se]C(=NC(C)C)NC(C)C` the growth was -62.9% (active).
`COCCOCCOCCOc1ccc(-n2cc(CCCN(CCNc3ccnc4cc(Cl)ccc34)C(=O)CCC(=O)O[C@@H]3O[C@@H]4OC5(C)CC[C@H]6[C@H](C)CC[C@@H]([C@H]3C)[C@@]46OO5)nn2)cc1` was tested, and the growth was 32.3%.
For `C[C@H]1[C@@H](CC(=O)N[C@@H](Cc2coc3ccccc23)B(O)O)O[C@@H]2OC3(C)CC[C@H]4[C@H](C)CC[C@@H]1[C@@]24OO3`, the growth was -25.6% (active).
With `COP(=O)(CC(F)(F)C(F)(F)F)OC` the growth was 69.5%.
`CC12OOC(C)(OO1)C2CCC(=O)NCCNc1ccnc2cc(Cl)ccc12` (centres undefined) gave a growth of 98%.
In the case of `CC[C@]12C=CCN3CC[C@@]4(c5ccc(OC)cc5N(C)[C@H]4[C@@](O)(C(=O)OC)[C@@H]1OC(=O)CCC[P+](c1ccc(C)cc1)(c1ccc(C)cc1)c1ccc(C)cc1)[C@@H]32`, the growth is reported as -83.3% (active).
For `CC(C)N=C([Se])NC(=O)c1ccccc1`, the growth was -21.8% (active).
`CC[C@]12C=CCN3CC[C@@]4(c5ccc(OC)cc5N(C)[C@H]4[C@@](O)(C(=O)OC)[C@@H]1OC(=O)CCC[P+](C1CCCCC1)(C1CCCCC1)C1CCCCC1)[C@@H]32` was tested, and the growth was -12% (active).
`CC1=C(COCCOC(=O)c2ccc(S(=O)(=O)F)cc2)C2=C(C)C3(CC3)[C@@](C)(O)C(=O)C2=C1` was tested, and the growth was 8.96% (active).
In the case of `CC[C@]12C=CCN3CC[C@@]4(c5ccc(OC)cc5N(C)[C@H]4[C@@](O)(C(=O)OC)[C@@H]1OC(=O)CCCC[P+](c1ccc(OC)cc1)(c1ccc(OC)cc1)c1ccc(OC)cc1)[C@@H]32`, the growth is reported as -37.2% (active).
With `CC1=C(CCC=NNC(N)=O)C2=C(C)C3(CC3)[C@@](C)(O)C(=O)C2=C1` the growth was 2.58% (active).
`CC[C@@]12CC(C(=O)OC)=C3Nc4cc5c(cc4[C@@]34CCN(C[C@H]3O[C@H]31)[C@@H]24)[C@@H]1[C@H](O5)[C@@H](O)[C@@]2(CC)CC(C(=O)OC)=C3Nc4cc(OC)ccc4[C@@]34CCN1[C@@H]24` gave a growth of 22.2%.
`CCOP(=O)(CC(F)(F)C(F)(F)F)OCC` showed a growth of 63.8%.
With `CC1=C2C(=C[C@@](C)(COP(=O)(Oc3ccccc3)Oc3ccccc3)[C@@H]2O)C(=O)[C@@](C)(O)C12CC2` the growth was -31% (active).
Molecule `CC(=O)Oc1ccccc1C(=O)NC([Se])=NC1CCCCC1` has a growth of 44.6%.
With `C[C@H]1[C@H](OC(=O)CCC(=O)N(CCCc2cn(-c3ccc(CN4CCOCC4)cc3)nn2)CCNc2ccnc3cc(Cl)ccc23)O[C@@H]2OC3(C)CC[C@H]4[C@H](C)CC[C@@H]1[C@@]24OO3` the growth was 29.2%.
`O=C(/C=C/c1ccc(Cl)cc1)c1nc2ccccc2n1Cc1ccc(F)cc1` showed a growth of 19.5%.
In the case of `CC1=C(CCC=O)C2=C(C)C3(CC3)[C@@](C)(O)C(=O)C2=C1`, the growth is reported as -40.6% (active).
`O=C(NC([Se])=NC1CCCCC1)c1ccc2c(c1)OCO2` gave a growth of 36.4%.
In the case of `C[C@H]1[C@H](OC(=O)CCC(=O)N(CCCc2cn(-c3ccc(C#N)cc3)nn2)CCNc2ccnc3cc(Cl)ccc23)O[C@@H]2OC3(C)CC[C@H]4[C@H](C)CC[C@@H]1[C@@]24OO3`, the growth is reported as 33.9%.
`C[C@H]1[C@@H](Oc2ccc(-c3cn(-c4ccnc5cc(Cl)ccc45)nn3)cc2)O[C@@H]2OC3(C)CC[C@H]4[C@H](C)CC[C@@H]1[C@@]24OO3` gave a growth of 29.2%.
Work on `COc1ccc(/C=C/C(=O)c2nc3ccccc3n2Cc2ccc(Br)cc2)cc1` yielded a growth of 57.4%.
`COC(=O)CCn1c(-c2ccc(-n3cc(-c4ccc(O[C@H]5O[C@@H]6OC7(C)CC[C@H]8[C@H](C)CC[C@@H]([C@H]5C)[C@@]68OO7)cc4)nn3)cc2)nc2ccccc21` gave a growth of 25.7%.
`C[C@H]1[C@H](OC(=O)CCC(=O)N(CCCc2cn(-c3ccc([N+](=O)[O-])cc3)nn2)CCNc2ccnc3cc(Cl)ccc23)O[C@@H]2OC3(C)CC[C@H]4[C@H](C)CC[C@@H]1[C@@]24OO3` was tested, and the growth was 41.2%.
